In the library only some 2.9% were active in any assay of this set; here they are far more common.
Cardio protect: protects H9c2 cardiomyocytes from peroxide injury. H2O2 injury protection, ATPLite, 2 h. protection from H2O2 cell death, % at 20 µM. 360,000 tested, 0.63% active;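 active = compounds giving at least 50% protection of heart cells from peroxide-induced death in the single-dose screen, raw or plate-pattern-corrected value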;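 also: 0% = DMSO wells with peroxide and 100% = DMSO wells without peroxide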
H9c2 TAG inh: reduces triacylglycerol accumulation in H9c2 cells; Nile Red lipid (TAG) fluorescence; cells loaded with 200 µM oleic acid; inhibition, % at 12.5 µM; 230,000 tested, 0.66% active; AID 651582;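 active = pattern-corrected inhibition of lipid staining of at least 50% with the nuclear-stain viability signal not falling by more than 50%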;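 also: 0% = DMSO wells and 100% = triacsin C control wells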
APOBEC3G inh: APOBEC3G (human) deaminase inhibition | Q9HC16 | recombinant A3G, ssDNA deamination FAM/TAMRA fluorescence | inhibition, % at 20 µM | 330,000 tested, 0.28% active | AID 493012;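 active = inhibition of at least 40% at 20 µM, with no more than 30% in the related APOBEC3A deaminase screen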;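 also: plate controls were DMSO wells with A3G for no effect and wells lacking A3G enzyme for full effect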
APOBEC3A inh: inhibitors of human APOBEC3A DNA deaminase | P31941 | recombinant A3A, FAM/TAMRA ssDNA deamination fluorescence | inhibition, % at 20 µM | 330,000 tested, 0.41% active | AID 493011;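 active = at least 40% inhibition at 20 µM here, with at most 30% in a related deaminase screen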;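 also: plate controls were A3A with DMSO for no effect and wells lacking A3A enzyme for full effect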
Target sequence (P31941 whole entry, looked up): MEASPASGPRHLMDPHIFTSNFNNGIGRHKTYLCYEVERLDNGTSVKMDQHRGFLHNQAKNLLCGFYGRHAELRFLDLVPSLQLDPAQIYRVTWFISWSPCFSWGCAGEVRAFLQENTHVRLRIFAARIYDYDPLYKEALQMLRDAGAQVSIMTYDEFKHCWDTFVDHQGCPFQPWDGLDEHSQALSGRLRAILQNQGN
NadD inh: inhibitors of Staphylococcus aureus NadD; purified NadD enzyme, colorimetric absorbance read-out; inhibition, % at 20 µM; 360,000 tested, 0.78% active; AID 602399; in the data active = inhibition above about 26%
PfG6PD inh: PfG6PD (Plasmodium falciparum) enzyme inhibition | PfGluPho enzyme, NADPH resazurin-diaphorase fluorescence | inhibition, % at 20 µM | 350,000 tested, 0.78% active;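 active = inhibition reaching at least a set limit at 20 µM in the primary screen, cut at about 59% in these data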;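 also: 0% = DMSO wells with substrate and 100% = DMSO wells lacking glucose-6-phosphate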
NadD inh conf: NadD (S. aureus) inhibition, single concentration confirmation; AID 624309; inhibition, % at 20 µM; shares compounds with NadD inh; 2,000 tested, 13% active; purified S. aureus NadD, colorimetric enzyme assay; in the data active = inhibition mostly above about 42%, no sharp cut-off; inactive = mostly below about 42%
An asterisk follows results filed as active; x = not tested or not shown.

SMILES	Cardio protect	H9c2 TAG inh	APOBEC3G inh	APOBEC3A inh	NadD inh	PfG6PD inh	NadD inh conf
O=C(O)c1cc(C(=O)O)cc(-c2ccc(/C=c3/sc4nc5ccccc5n4c3=O)o2)c1	x	x	x	x	x	35	x
Cn1cc(CN2CCCC(CO)(Cc3ccccc3)C2)cn1 (stereo unspecified)	3	-7	4	3	-3	-2	x
COC(C/C=C\[C@H](O)COCc1ccccc1)OC	4	-2	-5	-1	-2	-12	x
CCOC(=O)C1=C(CSc2nc(-c3ccccc3)ccc2C#N)OC(N)=C(C#N)C1c1cccnc1 (stereo unspecified)	2	-28	-9	-6	40*	21	8
CCOc1cc(/C=N\NC(=O)Cn2nc([N+](=O)[O-])cc2C)ccc1OCc1cccc2ccccc12	4	-7	-7	-3	38*	2	-5
Cc1ccc(NC(=O)Nc2nc3ccccc3s2)cc1NC(=O)Nc1nc2ccccc2s1	10	x	-8	-1	28*	6	8
COc1ccc(-c2nnc(NC(=O)c3ccc(S(=O)(=O)N4CCc5ccccc5C4)cc3)o2)cc1	40	-5	1	1	84*	-65	14
Nc1ccc2c(c1)C/C(=C/c1ccco1)C2=O	-11	x	84	91	31*	53	8
COc1ccccc1/C=N/n1cnnc1	4	7	-2	-2	-3	5	x
Cc1ccc(OCc2ccc(C(=O)O)o2)cc1C	0	x	-9	-3	-3	-33	x
O=C(c1cccc(NS(=O)(=O)c2ccc(Br)cc2)c1)N1CCN(c2ccccc2O)CC1	-4	10	6	2	14	-25	x
Cc1ccc(Cc2cnc(N3C(=N)SC(c4ccccc4)C3=O)s2)cc1 (stereo unspecified)	20	-1	-8	-3	51*	-25	8
O=Cc1ccc(-c2cccc([N+](=O)[O-])c2)o1	-3	0	-7	0	-1	9	x
COC(=O)c1ccc(C23CC4(C2)[C@H](CN(CC2CCCCC2)[C@@H]4c2ccccc2)C3c2ccc(Cl)nc2)cc1 (stereo partly specified)	0	14	10	1	35*	-14	9
CCOC(=O)c1c(C)[nH]c(C)c1C(=O)COC(=O)c1ccccc1O	1	x	-6	1	-10	19	x
CCCCCCCCCCCCCCCC[n+]1ccc(C(N)=O)cc1	-11	x	38	35	29*	8	-5
Cc1ccc(-c2nn(-c3ccccc3)cc2/C=N/n2c(-c3cccs3)n[nH]c2=S)cc1	-7	26	-8	-2	41*	-10	0
Cc1ccsc1/C=N/NC(=O)Cc1ccc(Cl)cc1	-8	-20	-1	2	-3	13	x
O=C1CC(=C2c3ccccc3-c3ccccc32)C(=O)N1CCN1CCN(c2ccccc2)CC1	8	x	6	-3	38*	3	27
Cc1nn(Cc2c(Cl)cccc2Cl)c(C)c1NC(=O)c1cnn2c(C(F)F)cc(-c3ccccc3)nc12	28	1	-10	-11	43*	-1	1
CC(C)C[C@H]1CN([C@@H](CC(C)C)CN2CCCC2CN2C(=S)NC[C@@H]2Cc2ccccc2)C(=S)N1CC1CCCCC1 (stereo partly specified)	x	x	x	x	11	x	x
CCCCCCn1cc(CN2CC(N3CCN(C4CCN(C)CC4)CC3)CS2(=O)=O)nn1 (stereo unspecified)	x	x	x	x	-3	x	x
Cc1cccc(NC(=O)CSc2nnc(CSc3nc(C)cc(C)n3)o2)c1	-2	15	-3	-2	-7	8	x

High-throughput results deposited in PubChem BioAssay by Sanford-Burnham Center for Chemical Genomics.
